Measurements as given in PubChem BioAssay (NCI).
About 83,000 compounds went through this panel and 20% of them were active in at least one assay; those are over-represented in the sample as a whole.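 In brief: 96-well plates, 48 h treatment, single concentration, percent growth endpoint.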 Values without a mark were called inactive. Calls of active or inactive are those of the source. How the source made its calls: active means growth percent below 10; inactive means the rest.

Tested on: HL-60(TB) leukemia
Assay: NCI-60 one-dose screen, 48 h (100 = growth as untreated, 0 = no growth, -100 = all killed)
Details: 10 µM unless noted

Q: With `Cc1ccc(S(=O)(=O)c2nc(-c3ccccc3)oc2Sc2nc3ccccc3s2)cc1` as the molecule, how does the growth read?
A: 71.9%

Q: Which growth does the source give for `O=C(Cn1c[n+](CC(=O)c2ccc([N+](=O)[O-])cc2)c2ccccc21)Nc1cccc2cccnc12` here?
A: 61.9%

Q: Which growth does the source give for `CC1(C)N=C(N)N=C(N)N1c1cccc(/C=C/C=C/c2cccc([N+](=O)[O-])c2)c1` here?
A: 12%

Q: With `C=C1C(=O)O[C@H]2[C@H]1CC/C(COC(=O)NCc1cc(OC)cc(OC)c1)=C\CC[C@@]1(C)O[C@@H]21` as the molecule, how does the growth read?
A: -20.1% (active)

Q: For `CCn1cc(C2NC(=O)c3cc(F)ccc3N2)c2cccc(Cl)c21` (stereo not given), which growth is on record?
A: -50% (active)

Q: For `O=c1[nH]c(=S)c2c(n1CCCO)CCC2`, which growth is on record?
A: 95.6%

Q: `CC1(C)N=C(N)N=C(N)N1c1ccc(Cl)cc1` was tested. Which growth did it give?
A: 51.6%

Q: How did the growth turn out when `BrCCCOc1ccc(Oc2ccc(OCCCBr)cc2)cc1` was run?
A: 106%

Q: For `COc1ccc(NC(=O)CSc2nnc(-c3cc(-c4ccccc4)nc4ccccc34)n2-c2ccccc2)cc1`, which growth is on record?
A: 105%

Q: Which growth does the source give for `CC12CCC3C(CCC4CC(O)CCC43C)C1C/C(=C/O)C(=O)O2` (stereo not given) here?
A: 107%

Q: `Nc1ccn(C2O[C@H](CO)[C@@H](O)[C@H]2O)c(=O)n1` (stereo not given in full) was tested. Which growth did it give?
A: 99.7%

Q: With `CC(=O)Oc1ccc(Cl)cc1CN(C(C)=O)C1CCCCC1` as the molecule, how does the growth read?
A: 92.8%

Q: `CCC(C)(c1cc(C(C)(C)C)c(O)c(C(C)(C)C)c1)c1cc(C(C)(C)C)c(O)c(C(C)(C)C)c1` was tested. Which growth did it give?
A: 99.3%

Q: With `COc1ccc(C2CC(c3ccc4ccccc4c3)=NN2/C=C2\SC(=S)N(NC(=O)Cc3ccccc3Nc3c(Cl)cccc3Cl)C2=O)cc1` (stereo not given) as the molecule, how does the growth read?
A: -27.4% (active)

Q: How did the growth turn out when `O=C(/C=C\c1ccc(NCc2ccc(C(=O)O)cc2)cc1)CCl` was run?
A: 97.7%

Q: How did the growth turn out when `Cc1ccn2c3c(c(C(=O)O)c2c1)C(=O)c1ccccc1C3=O` was run?
A: 73.2%

Q: How did the growth turn out when `O=c1[nH]c2cc(O)ccc2n2cc3c(F)cccc3c12` was run?
A: 25.5%

Q: Which growth does the source give for `C/C(=N\NC(=O)c1ccncc1)c1ccc(N)cc1` here?
A: 90.2%

Q: With `C=C(C)[C@@H]1CC[C@]2(C(=O)N3CCN(CC)CC3)CC[C@]3(C)[C@H](CC[C@@H]4[C@@](C)(CCC(=O)N5CCN(CC)CC5)[C@H](C(=C)C)CC[C@]43C)[C@@H]12` as the molecule, how does the growth read?
A: 30.4%

Q: For `CCCCCCC(CCCC)COC(=O)c1ccc(Cl)cc1` (stereo not given), which growth is on record?
A: 100%

Q: Which growth does the source give for `NC(=O)CN1CCN(c2ccccc2Cl)CC1` here?
A: 92.4%

Q: `O=C(/C=C/c1c(Cl)nc2sccn12)c1ccc(F)c(F)c1` was tested. Which growth did it give?
A: 78.3%

Q: With `CCOC(=O)c1c(C)oc2ncnc(N3CCN(C(=O)COc4ccc(C(C)(C)C)cc4)CC3)c12` as the molecule, how does the growth read?
A: 73.9%

Q: How did the growth turn out when `CCN(CC)CCC(C(=O)O)(c1ccccc1)c1ccccc1` was run?
A: 93.5%

Q: `COc1ccc(OC)c2c1C(=O)CC2C` (stereo not given) was tested. Which growth did it give?
A: 103%

Q: Which growth does the source give for `CC1=CC2OC34COC3CC(OC(=O)C(F)(F)F)C4(C)C2(C)CC1` (stereo not given) here?
A: 114%

Q: For `O=C1/C(=C/c2ccccc2[N+](=O)[O-])COc2ccc(O)c(O)c21`, which growth is on record?
A: -29.2% (active)

Q: How did the growth turn out when `OCCn1cccn1` was run?
A: 99.2%

Q: For `COc1ccc(OC)c(/C=C/c2nc(=S)n(-c3ccc(Cl)cc3)[nH]2)c1`, which growth is on record?
A: 4.33% (active)

Q: For `CCCCCCCCCCCC1=NC(C)(C)CN1CC(C)O` (stereo not given), which growth is on record?
A: -15.1% (active)

Q: With `O/N=C1\c2ccccc2-c2ccc(F)cc21` as the molecule, how does the growth read?
A: 92.3%

Q: With `CC(C)OC(=O)Nc1ccc(-c2nc(-c3cccc(OCCN4CCOCC4)c3)c(-c3ccnc(Br)c3)[nH]2)cc1` as the molecule, how does the growth read?
A: -47.7% (active)

Q: With `Nn1c(-c2ccc(Cl)cc2)nc2c(-c3ccc(Cl)cc3)nc3ccc(Cl)cc3c2c1=O` as the molecule, how does the growth read?
A: 43.4%

Q: For `C=CCOc1ccc(/C=C2\SC(=S)N(CCc3ccc(O)cc3)C2=O)cc1`, which growth is on record?
A: 38.9%

Q: How did the growth turn out when `C#Cc1cc2c(N)c(C(=O)c3cc(OC)c(OC)c(OC)c3)[nH]c2cc1OC` was run?
A: -6.26% (active)

Q: `CCCn1nc(-c2ccccc2)c2c(-c3ccccc3)onc2c1=O` was tested. Which growth did it give?
A: 69.6%

Q: `CCOC(=O)Nc1ccc2c(c1)/C(=N\NC(=S)NC)c1ccccc1-2` was tested. Which growth did it give?
A: 103%

Q: How did the growth turn out when `CCN1CCN(c2nc(C)cc(N(CCCNc3ccnc4cc(Cl)ccc34)Cc3ccc4c(c3)OCO4)n2)CC1` was run?
A: -60.4% (active)

Q: With `CN(C)C1CCN(C(=O)c2ccc(NC(=O)Nc3ccc(-c4nc(N5CCOCC5)c5cccn5n4)cc3)cc2)CC1` as the molecule, how does the growth read?
A: 4.58% (active)

Q: With `NS(=O)(=O)c1ccc(CCN2C(=O)/C(=C\c3ccc(Cl)cc3)C=C2c2ccc(Oc3ccccc3)cc2)cc1` as the molecule, how does the growth read?
A: 83.7%
